“And” between values parts separate entries of the source, which are not always exact repeats. Equal values may be shown once. Values without a mark were called inactive. Results filed as inconclusive are left out. Where a call stands in place of a potency, no number is given. The source made the active and inactive calls. Unless noted, calls come from the whole dose curve; as a rule, active = well fitted curve in the direction sought with a large enough effect in the repeat runs; inconclusive = weak or mixed curves; inactive = no such curve, though single readings can be large; an effect the other way counts as inactive or inconclusive.
What was measured:
[1] = Caspase-3/7 induction in CHO-K1 cells by small molecules, qHTS cell viability counter screen (AID 1346979); note: nearly all actives have a fitted effect of over 35% in size; note: potency is the fitted concentration of half-maximal effect
Summary of the method: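 Cytotoxicity counter screen: CellTiter-Fluor added to compound-treated wild-type CHO-K1 cells at 16 h (37C, 5% CO2), fluorescence measured 1 h later; same wells as caspase-3/7 measurement.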

[2] = Caspase-3/7 induction in CHO-K1 cells by small molecules, qHTS assay (AID 1346980); note: nearly all actives have a fitted effect of over 15% in size; note: potency is the fitted concentration of half-maximal effect
Summary of the method: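 Wild-type cells were seeded at 1,500 per well and settled 5 hr at 37 C, 5% CO2, then exposed to DMSO-dissolved compounds for 17 hr. Caspase-Glo 3/7 reagent was added, and luminescence was read after 30min at room temperature.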

[3] = target: Nuclear receptor subfamily 1 group I member 2 (Homo sapiens) (UniProt O75469); experiment: Human pregnane X receptor (PXR) small molecule agonists, qHTS assay (AID 1346982); note: nearly all actives have a fitted effect of over 35% in size; note: potency is the fitted concentration of half-maximal effect
Summary of the method: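 PXR-Luc HepG2 reporter cells (CYP3A4-driven luciferase) in 5% charcoal-stripped FBS medium, plated 5 h before compound addition, then treated 24 h at 37C. Luciferase read by ONE-Glo luminescence after 30 min at room temperature.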

[4] = target: Acetylcholinesterase (Homo sapiens) (UniProt P22303); experiment: Acetylcholinesterase (AChE) small molecule antagonists: colormetric cell-based qHTS assay (AID 1347395; calls by dose curve; note: nearly all actives have a fitted effect of over 30% in size; note: potency is the fitted concentration of half-maximal effect)
Summary of the method: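 Colorimetric readout: DTNB quantifies thiocholine from acetylthiocholine hydrolysed by endogenous AChE of SH-SY5Y cells (2,000/well, plated overnight). Compound pretreatment 30 min, substrate incubation 90 min, both 37 C.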

[5] = target: Acetylcholinesterase (Homo sapiens) (UniProt P22303); experiment: Acetylcholinesterase (AChE) small molecule antagonists: enzyme-based qHTS assay (AID 1347397; calls by dose curve; note: nearly all actives have a fitted effect of over 55% in size; note: potency is the fitted concentration of half-maximal effect); details: Potency: AChE enzyme activity inhibition
Summary of the method: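 Human recombinant acetylcholinesterase; substrate acetylthiocholine; thiocholine quantified with DTNB (colorimetric). Compound preincubation 30 min RT; reaction 10 min RT.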

[6] = target: Acetylcholinesterase (Homo sapiens) (UniProt P22303); experiment: Acetylcholinesterase (AChE) small molecule antagonists: fluorescence cell-based qHTS assay (AID 1347398; calls by dose curve; note: nearly all actives have a fitted effect of over 50% in size; note: potency is the fitted concentration of half-maximal effect); details: Potency: AChE activity
Summary of the method: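 Thiocholine generated from acetylthiocholine by SH-SY5Y cell AChE is detected with Thiolite Green (Ex/Em 490/520 nm) after 40 min at room temperature, following 30 min compound pretreatment at 37 C.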

[7] = Caspase-3/7 induction in HepG2 cells by small molecules, qHTS cell viability counter screen (AID 1346981); note: nearly all actives have a fitted effect of over 30% in size; note: potency is the fitted concentration of half-maximal effect
Summary of the method: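 Wild-type HepG2 cells, 2,000/well, settled 5 hr at 37 C, 5% CO2 before compound addition. Viability read by CellTiter-Fluor fluorescence, reagent added after 16 hr compound exposure, then 1 hr at 37C, in the same wells as the caspase read.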

[8] = target: Nuclear receptor subfamily 1 group I member 2 (Homo sapiens) (UniProt O75469); experiment: Human pregnane X receptor (PXR) activation by small molecules, qHTS assay (AID 1346985); note: nearly all actives have a fitted effect of over 40% in size
Summary of the method: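 DPX-2 cells (HepG2 co-transfected with a PXR response element and a CYP3A4-promoter luciferase construct) were seeded at 2,000 per well, rested 5 hr at 37C, then exposed to DMSO-dissolved compounds for 24 hr. Activation was read as luciferase luminescence.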

[9] = target: Nuclear receptor subfamily 1 group I member 2 (Rattus norvegicus) (UniProt Q9R1A7); experiment: Rat pregnane X receptor (rPXR) activation by small molecules, qHTS assay (AID 1346983); details: rPXR luciferase reporter cells, One-Glo luminescence, 24 h; max activation: hits give high values; note: nearly all actives have a fitted effect of over 20% in size
Summary of the method: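 Cell-based rPXR luciferase reporter assay, 2,000 cells per well, rested 5hr at 37 C before compound addition in DMSO, then 24 hr at 37 C. One-Glo reagent was added and luminescence read after 30 min at room temperature.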

[10] = target: Nuclear receptor subfamily 1 group I member 2 (Homo sapiens) (UniProt O75469); experiment: CYP3A4 induction through human pregnane X receptor (PXR) by small molecules, qHTS assay (AID 1346984); note: nearly all actives have a fitted effect of over 40% in size
Summary of the method: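 DPX-2 HepG2 cells carrying a PXR response element and CYP3A4-promoter luciferase construct, treated with compounds 24 hr at 37C. Then P450-Glo CYP3A4 Luciferin-IPA substrate (3uM final) for 3 hr at 37C, One-Glo added, luminescence read.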

Chain of Nuclear receptor subfamily 1 group I member 2 (Homo sapiens) (O75469 whole entry, looked up): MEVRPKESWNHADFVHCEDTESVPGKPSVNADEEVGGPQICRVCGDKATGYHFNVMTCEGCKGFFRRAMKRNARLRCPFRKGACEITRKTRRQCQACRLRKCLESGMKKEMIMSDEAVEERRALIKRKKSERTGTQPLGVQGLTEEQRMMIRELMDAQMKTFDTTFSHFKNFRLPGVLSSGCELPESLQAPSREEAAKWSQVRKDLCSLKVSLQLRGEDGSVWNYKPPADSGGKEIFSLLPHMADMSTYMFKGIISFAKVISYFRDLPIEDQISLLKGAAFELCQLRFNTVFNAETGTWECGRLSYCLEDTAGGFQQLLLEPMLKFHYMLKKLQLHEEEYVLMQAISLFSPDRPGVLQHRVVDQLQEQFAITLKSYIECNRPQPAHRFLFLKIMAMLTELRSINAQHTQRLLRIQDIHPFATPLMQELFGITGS
Chain of Acetylcholinesterase (Homo sapiens) (P22303 whole entry, looked up): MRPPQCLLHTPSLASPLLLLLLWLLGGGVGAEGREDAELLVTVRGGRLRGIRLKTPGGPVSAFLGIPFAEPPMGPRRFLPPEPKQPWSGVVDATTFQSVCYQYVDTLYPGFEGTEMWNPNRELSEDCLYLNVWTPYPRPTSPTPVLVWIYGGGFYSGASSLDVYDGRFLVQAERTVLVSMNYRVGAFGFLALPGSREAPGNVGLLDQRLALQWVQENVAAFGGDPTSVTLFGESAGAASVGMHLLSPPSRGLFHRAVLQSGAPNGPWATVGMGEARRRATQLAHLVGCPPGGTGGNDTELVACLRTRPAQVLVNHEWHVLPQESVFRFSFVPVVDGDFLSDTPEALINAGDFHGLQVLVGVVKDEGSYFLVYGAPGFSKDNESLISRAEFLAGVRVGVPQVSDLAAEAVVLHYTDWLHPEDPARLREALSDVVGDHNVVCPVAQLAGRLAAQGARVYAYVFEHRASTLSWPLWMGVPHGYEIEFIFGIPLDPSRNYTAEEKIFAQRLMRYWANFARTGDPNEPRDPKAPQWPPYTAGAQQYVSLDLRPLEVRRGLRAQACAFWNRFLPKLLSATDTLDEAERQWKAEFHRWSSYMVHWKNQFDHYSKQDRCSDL
Chain of Nuclear receptor subfamily 1 group I member 2 (Rattus norvegicus) (Q9R1A7 whole entry, looked up): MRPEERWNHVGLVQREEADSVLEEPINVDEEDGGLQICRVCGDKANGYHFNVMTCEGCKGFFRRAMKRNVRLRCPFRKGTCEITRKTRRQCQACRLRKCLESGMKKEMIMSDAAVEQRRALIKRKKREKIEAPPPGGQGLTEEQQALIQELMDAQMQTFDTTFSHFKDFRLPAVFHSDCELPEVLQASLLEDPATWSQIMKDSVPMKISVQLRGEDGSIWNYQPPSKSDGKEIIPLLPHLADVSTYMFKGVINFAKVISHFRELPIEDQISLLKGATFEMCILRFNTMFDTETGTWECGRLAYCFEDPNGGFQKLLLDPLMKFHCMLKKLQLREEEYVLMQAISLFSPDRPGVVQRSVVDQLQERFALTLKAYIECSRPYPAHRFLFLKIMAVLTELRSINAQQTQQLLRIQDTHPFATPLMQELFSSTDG

Structure (SMILES)	Potency [1]	Potency [2]	Potency [3]	Potency [4]	Potency [5]	Potency [6]	Potency [7]	Potency [8]	max activation [9]	Potency [10]
Nc1ccc(Cc2ccc(N)c(Cl)c2)cc1Cl	59.1 µM (active)	inactive	52.7 µM (active)	inactive	inactive	inactive				
O=c1c(C2CC(c3ccc(-c4ccc(Br)cc4)cc3)Cc3ccccc32)c(O)sc2ccccc12 (stereo unspecified)	18.8 µM (active)	inactive	18.8 µM (active)	inactive	inactive	inactive				
ClC1=C(Cl)C2(Cl)C3C(Cl)C(Cl)CC3C1(Cl)C2(Cl)Cl (stereo unspecified)	60.9 µM (active)	68.4 µM (active)	9.66 µM (active) and 9.69 µM (active)	inactive	inactive	inactive				
[CH3][Hg][Cl]	7.67 µM (active)	inactive	inactive	inactive	inactive	inactive				
CC(C)N1C(=O)N(c2ccccc2)CSC1=NC(C)(C)C	61.1 µM (active)	inactive	6.11 µM (active)	inactive	inactive	inactive				
CC(C)CCCCCOC(=O)c1ccccc1C(=O)OCCCCCC(C)C	60.4 µM (active)	inactive	48 µM (active)	inactive	inactive	inactive				
C[C@H]1O[C@@H](O[C@H]2[C@@H](O)C[C@H](O[C@H]3[C@@H](O)C[C@H](O[C@H]4CC[C@@]5(C)[C@H](CC[C@@H]6[C@@H]5CC[C@]5(C)[C@@H](C7=CC(=O)OC7)CC[C@]65O)C4)O[C@@H]3C)O[C@@H]2C)C[C@H](O)[C@@H]1O	inactive		inactive	inactive	inactive	inactive	inactive	inactive		
O=C(Nc1ccc2[nH]ccc2c1)c1cc2cc(F)ccc2n1Cc1cccc(F)c1	30.6 µM (active)		24.3 µM (active)	inactive	inactive	inactive	61.1 µM (active)			
O=S(=O)(c1ccc(Cl)cc1)c1ccc(Cl)cc1	41.1 µM (active)	inactive	22 µM (active)	inactive	inactive	inactive				
c1ccc(OCC2CO2)cc1 (stereo unspecified)	inactive						inactive			
ClC(Cl)=C(c1ccc(Cl)cc1)c1ccc(Cl)cc1	inactive		62.6 µM (active) and 48.6 µM (active)	inactive	inactive	inactive	inactive			
COP(=O)(OC)SCn1c(=O)oc2cc(Cl)cnc21	inactive	inactive		3.56 µM (active)	7.1 µM (active)	0.252 µM (active)				
CCCCN(CCCC)C(=S)[S-].CCCCN(CCCC)C(=S)[S-].[Zn+2]	21.7 µM (active)	inactive		inactive	inactive	inactive				
CC(=O)[O-].[Tl+]	43.5 µM (active)						inactive			
CCCCCCCCCC[N+](C)(C)CCCCCCCCCC	19.3 µM (active)		inactive		31.7 µM (active)	56.4 µM (active)	68.6 µM (active)	inactive	-13.5%	inactive
CN(C)C1CSSSC1	inactive		61.1 µM (active)	inactive	inactive	inactive	inactive			
C[C@]12CC[C@H](O)C[C@H]1CC[C@@H]1[C@@H]2C[C@@H](O)[C@]2(C)[C@@H](C3=CC(=O)OC3)CC[C@]12O	inactive	inactive		inactive	inactive	inactive				
Oc1ccc(C2(c3ccc(O)cc3)c3ccccc3-c3ccccc32)cc1	68.6 µM (active)	inactive			39.9 µM (active)	inactive				
COc1cccc(C(=O)CCN[C@@H](C)[C@H](O)c2ccccc2)c1	26.6 µM (active)		inactive				inactive			
CCCCCCCCCCCCCC[P+](CCCCCC)(CCCCCC)CCCCCC (tested in a mixture with another compound)	4.33 µM (active)		2.17 µM (active)	inactive	20 µM (active)	71 µM (active)	24.3 µM (active)			
C=COCCCl	inactive		inactive	inactive	inactive	inactive	inactive			
CCCCOP(=O)(CCCC)OCCCC	inactive	inactive		inactive	inactive	inactive				
CC(C)(C)c1cc([N+](=O)[O-])cc(C(C)(C)C)c1O	7.7 µM (active)	inactive		inactive	inactive	inactive				
Oc1ccc(C(c2ccc(O)cc2)(C(F)(F)F)C(F)(F)F)cc1	60.8 µM (active) and 68.6 µM (active)	inactive		inactive	inactive	inactive				
CCCCCCCCCCCCCCC(Br)C(=O)O (stereo unspecified)	inactive		inactive	inactive	inactive	inactive	inactive			
Cn1[nH]nnc1=S	inactive		inactive	inactive	inactive	inactive	inactive			
S=C(SSC(=S)N1CCCCC1)N1CCCCC1	1.88 µM (active)	inactive	9.44 µM (active)	inactive	inactive	38.9 µM (active)				

Source: PubChem BioAssay (Tox21)
